The supplement of paper PMC12645437, “Orthogonal IMiD-Degron Pairs Induce Selective Protein Degradation in Cells” (ACS Chemical Biology, 2025)
The full ranking holds about 8,300 sequences; the median of “log2 fold change of degron read counts, EGFP-low vs EGFP+ sorted cells (limma voom), compound-induced degradation” is about -1.1, and the highest 2% start at about 3.2. The entries come from a sample that favours the highest values as a whole.

T1: CRBN, Q96SW2
T1 chain: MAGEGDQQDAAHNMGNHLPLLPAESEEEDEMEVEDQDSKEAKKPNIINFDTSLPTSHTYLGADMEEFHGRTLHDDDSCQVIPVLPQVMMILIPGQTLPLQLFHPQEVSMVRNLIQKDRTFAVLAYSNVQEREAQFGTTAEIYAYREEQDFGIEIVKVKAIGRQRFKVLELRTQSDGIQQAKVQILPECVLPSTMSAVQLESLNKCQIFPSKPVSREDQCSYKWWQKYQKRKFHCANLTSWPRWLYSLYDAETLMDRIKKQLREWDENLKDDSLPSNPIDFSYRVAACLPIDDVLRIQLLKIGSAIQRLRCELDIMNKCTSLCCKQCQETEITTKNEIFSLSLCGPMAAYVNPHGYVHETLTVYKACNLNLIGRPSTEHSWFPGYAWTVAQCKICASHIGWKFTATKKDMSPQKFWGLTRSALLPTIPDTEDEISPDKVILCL

B1: 46F_47E_49P_50I_52G_53R_54S_55F_67L_, Q9UKT9 (peptide)
chain: FECPICGRSFTQKGNLLRHIKL
B2: 46F_47F_49S_50V_52G_53H_54N_55F_67L_, Q9UKT9 (peptide)
chain: FFCSVCGHNFTQKGNLLRHIKL
B3: 46F_47C_49N_50Q_52G_53R_54R_55F_67L_, Q9UKT9 (peptide)
chain: FCCNQCGRRFTQKGNLLRHIKL
B4: 46L_47R_49E_50I_52G_53F_54N_55C_67L_, Q9UKT9 (peptide)
chain: LRCEICGFNCTQKGNLLRHIKL
B5: 46F_47G_49N_50Q_52G_53R_54I_55F_67L_, Q9UKT9 (peptide)
chain: FGCNQCGRIFTQKGNLLRHIKL
B6: 46F_47E_49N_50Q_52G_53R_54H_55F_67L_, Q9UKT9 (peptide)
chain: FECNQCGRHFTQKGNLLRHIKL
B7: 46F_47S_49N_50Q_52G_53R_54T_55F_67L_, Q9UKT9 (peptide)
chain: FSCNQCGRTFTQKGNLLRHIKL
B8: 46F_47H_49E_50I_52G_53R_54S_55F_67L_, Q9UKT9 (peptide)
chain: FHCEICGRSFTQKGNLLRHIKL
B9: 46F_47D_49P_50I_52G_53A_54L_55F_67L_, Q9UKT9 (peptide)
chain: FDCPICGALFTQKGNLLRHIKL
B10: 46L_47H_49E_50I_52G_53F_54T_55C_67L_, Q9UKT9 (peptide)
chain: LHCEICGFTCTQKGNLLRHIKL
B11: 46L_47F_49E_50I_52G_53F_54T_55C_67L_, Q9UKT9 (peptide)
chain: LFCEICGFTCTQKGNLLRHIKL
B12: 46L_47N_49E_50I_52G_53F_54T_55C_67L_, Q9UKT9 (peptide)
chain: LNCEICGFTCTQKGNLLRHIKL
B13: 46F_47Q_49N_50Q_52G_53H_54N_55F_67L_, Q9UKT9 (peptide)
chain: FQCNQCGHNFTQKGNLLRHIKL
B14: 46F_47T_49E_50Q_52G_53A_54Y_55F_67L_, Q9UKT9 (peptide)
chain: FTCEQCGAYFTQKGNLLRHIKL
B15: 46F_47E_49E_50Q_52G_53A_54P_55F_67L_, Q9UKT9 (peptide)
chain: FECEQCGAPFTQKGNLLRHIKL
B16: 46F_47N_49P_50I_52G_53R_54P_55F_67L_, Q9UKT9 (peptide)
chain: FNCPICGRPFTQKGNLLRHIKL
B17: 46F_47F_49P_50I_52G_53A_54M_55F_67L_, Q9UKT9 (peptide)
chain: FFCPICGAMFTQKGNLLRHIKL
B18: 46F_47K_49P_50I_52G_53A_54P_55F_67L_, Q9UKT9 (peptide)
chain: FKCPICGAPFTQKGNLLRHIKL
B19: 46F_47F_49P_50I_52G_53A_54F_55F_67L_, Q9UKT9 (peptide)
chain: FFCPICGAFFTQKGNLLRHIKL
B20: 46F_47R_49P_50Q_52G_53A_54P_55F_67L_, Q9UKT9 (peptide)
chain: FRCPQCGAPFTQKGNLLRHIKL
B21: 46F_47S_49P_50I_52G_53A_54P_55F_67L_, Q9UKT9 (peptide)
chain: FSCPICGAPFTQKGNLLRHIKL
B22: 46F_47E_49P_50I_52G_53A_54P_55F_67L_, Q9UKT9 (peptide)
chain: FECPICGAPFTQKGNLLRHIKL
B23: 46F_47F_49P_50I_52G_53A_54P_55F_67L_, Q9UKT9 (peptide)
chain: FFCPICGAPFTQKGNLLRHIKL
B24: 46F_47R_49P_50I_52G_53A_54P_55F_67L_, Q9UKT9 (peptide)
chain: FRCPICGAPFTQKGNLLRHIKL
B25: 46F_47R_49P_50I_52G_53A_54D_55F_67L_, Q9UKT9 (peptide)
chain: FRCPICGADFTQKGNLLRHIKL
B26: 46F_47N_49P_50I_52G_53A_54M_55F_67L_, Q9UKT9 (peptide)
chain: FNCPICGAMFTQKGNLLRHIKL
B27: 46F_47N_49P_50I_52G_53A_54P_55F_67L_, Q9UKT9 (peptide)
chain: FNCPICGAPFTQKGNLLRHIKL

Biological target: T1, CRBN, Q96SW2
Experiment: log2 fold change of degron read counts, EGFP-low vs EGFP+ sorted cells (limma voom), compound-induced degradation; higher = more compound-induced degradation of the degron-EGFP fusion; degrons are variants of IKZF1/3 zinc finger 2; compound dose not given here
Details: Jurkat, 18 h
[1] = compound: compound 19 (5-tert-butyl-thalidomide)
[2] = compound: compound 22 (5-morpholino-thalidomide)
[3] = compound: compound 33 (diphenyl IMiD analogue)
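Further: pooled lentiviral library of zinc finger degron-EGFP fusions in mCherry-positive Jurkat cells, FACS-sorted after compound exposure, with degron abundance counted by next-generation sequencing.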

Row | Sequence | log2 fold change of degron read counts [1] | log2 fold change of degron read counts [2] | log2 fold change of degron read counts [3] | log2 fold change of degron read counts (compound: thalidomide)
1 | B1 | -1.57 | -1.84 | 0.414 | 1.14
2 | B2 | -2.16 | -2.66 | -2.79 | -2.23
3 | B3 | -2.5 | -2.28 | -2.09 | -1.82
4 | B4 | -1.42 | -1.56 | -0.0516 | 0.0396
5 | B5 | -1.52 | -1.65 | -1.94 | -1.45
6 | B6 | -2.89 | -3.21 | -3.78 | -2.98
7 | B7 | -2.51 | -2.59 | -2.31 | -2.34
8 | B8 | -1.49 | -1.82 | -0.909 | -2.11
9 | B9 | -0.924 | -0.888 | 1.62 | 0.905
10 | B10 | 2.89 | 2.93 | 2.43 | 2.43
11 | B11 | 3.64 | 3.67 | 2.59 | 2.56
12 | B12 | 1.73 | 0.624 | -0.0341 | 0.396
13 | B13 | -2.53 | -2.33 | -2.93 | -2.77
14 | B14 | -2.34 | -1.73 | 0.185 | -0.424
15 | B15 | -1.7 | -3.27 | -1.9 | -1.5
16 | B16 | 1.49 | 0.628 | 0.167 | 1.01
17 | B17 | 2.56 | 2.36 | 1.76 | 0.179
18 | B18 | 2.55 | 2.24 | -0.00355 | 2.87
19 | B19 | 2.73 | 2.52 | 1.71 | 0.267
20 | B20 | 0.857 | 2.89 | 2.7 | 2.5
21 | B21 | 3.29 | 2.92 | 2.02 | 2.62
22 | B22 | 2.46 | 0.3 | 2.23 | 2.98
23 | B23 | 3.92 | 3.44 | 2.55 | 2.09
24 | B24 | 3.44 | 3.76 | 3.04 | 3.53
25 | B25 | -0.99 | -0.254 | 1.92 | 1.51
26 | B26 | 1.73 | 0.564 | 0.719 | 0.478
27 | B27 | 3.48 | 3.2 | 1.92 | 2.43
